Measured values reported in PubChem BioAssay (NCATS).
Values without a mark were called inactive. Records with an inconclusive call do not appear. Entries that show only a call come without a potency. Active and inactive are the calls of the source. Calls come from the whole dose curve; as a rule, active = well fitted curve in the direction sought with a large enough effect; inconclusive = small, poorly fitted or top-dose-only effect, or another doubt; inactive = no such curve, though single readings can be large; an effect the other way counts as inactive or inconclusive.

Assays:
[1] = target: Cytochrome P450 3A4 (Homo sapiens) (UniProt P08684); assay: qHTS for inhibitors of CYP3A4 against the NCATS DSHEA and TCM libraries (AID 1919971);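 note: inhibition lowers luminescence from luciferin made by CYP3A4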
Cytochrome P450 3A4 (Homo sapiens), sequence (P08684 whole entry, looked up): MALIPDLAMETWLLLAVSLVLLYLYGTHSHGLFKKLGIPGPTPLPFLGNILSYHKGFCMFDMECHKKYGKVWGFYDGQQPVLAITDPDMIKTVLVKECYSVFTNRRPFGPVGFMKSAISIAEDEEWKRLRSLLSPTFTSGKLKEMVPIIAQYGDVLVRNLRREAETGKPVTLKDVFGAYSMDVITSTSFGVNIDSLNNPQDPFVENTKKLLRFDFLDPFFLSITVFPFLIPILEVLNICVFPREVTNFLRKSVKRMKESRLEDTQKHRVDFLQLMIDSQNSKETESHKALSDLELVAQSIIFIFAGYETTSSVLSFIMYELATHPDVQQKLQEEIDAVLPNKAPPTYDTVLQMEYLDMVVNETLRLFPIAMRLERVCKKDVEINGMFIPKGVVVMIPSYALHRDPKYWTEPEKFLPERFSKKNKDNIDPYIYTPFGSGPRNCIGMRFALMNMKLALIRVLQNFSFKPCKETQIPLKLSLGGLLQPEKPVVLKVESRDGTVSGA
Summary of the method: (§1)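 Substances were tested against enzyme with a pro-luciferin substrate; minus-enzyme wells served as background. After NADPH-initiated oxidation (30-45 min, RT), light was generated with P450-Glo reagent.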

[2] = target: Cytochrome P450 2D6 (Homo sapiens) (UniProt P10635); assay: qHTS for inhibitors of CYP2D6 against the NCATS DSHEA and TCM libraries (AID 1919972)
Cytochrome P450 2D6 (Homo sapiens), sequence (P10635 whole entry, looked up): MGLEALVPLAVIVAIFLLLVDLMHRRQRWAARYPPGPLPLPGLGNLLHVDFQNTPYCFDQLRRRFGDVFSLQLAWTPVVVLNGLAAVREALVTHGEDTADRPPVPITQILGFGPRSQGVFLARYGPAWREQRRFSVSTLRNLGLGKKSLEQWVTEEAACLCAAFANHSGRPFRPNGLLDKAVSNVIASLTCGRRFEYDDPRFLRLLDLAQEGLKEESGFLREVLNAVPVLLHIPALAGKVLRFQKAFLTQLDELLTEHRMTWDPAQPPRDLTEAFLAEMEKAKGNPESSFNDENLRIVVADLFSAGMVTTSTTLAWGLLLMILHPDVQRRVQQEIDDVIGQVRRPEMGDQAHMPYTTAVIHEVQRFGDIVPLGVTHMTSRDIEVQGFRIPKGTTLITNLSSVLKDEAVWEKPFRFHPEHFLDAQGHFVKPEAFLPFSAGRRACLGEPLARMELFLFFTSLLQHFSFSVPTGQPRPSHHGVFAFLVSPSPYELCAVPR
Summary of the method: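 qHTS, concentration–response format with most substances from 19.5 nM. CYP2D6 + pro-luciferin substrate, 15 min with compound, then 1x NADPH regen, 30–45 min RT dark. Glo detection 30 min, luminescence. Quinidine control.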

[3] = KB-3-1 P-gp reporter qHTS against the NCATS DSHEA and TCM libraries (AID 1919975)
Summary of the method: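 Cell viability qHTS: 500 KB-3-1 cells/well, substances in titration, ~72 h, 37C; luminescent CellTiter-Glo read.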

[4] = qHTS Counterscreen for compound interference against the NCATS DSHEA and TCM libraries (AID 1919978); details: firefly luciferase detection reagent interference, luminescence;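 note: compounds preincubated with 1 µM D-luciferin or buffer before detection reagent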
Summary of the method: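 Interference check: test samples were incubated with D-luciferin (final 1 uM) or buffer only for 15 min, room temperature, in a qHTS titration up to 39.8 uM, then developed with detection reagent and read by luminescence.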

[5] = Dual reporter qHTS for agonist of Pregnane X Receptor (hPXR) against the NCATS DSHEA and TCM libraries: Fluorescence readout (AID 1920058); note: potency is the fitted concentration of half-maximal effect
Summary of the method: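 Fluorescence read-out for cell viability: CellTiter-Fluor, 1 h at 37 °C, Ex/Em 405/540 nm. This followed ~24 h treatment of hPXR-Luc HepG2 cells with substances in agonist mode.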

[6] = target: Nuclear receptor subfamily 1 group I member 2 (Homo sapiens) (UniProt O75469); assay: Dual reporter qHTS for agonist of Pregnane X Receptor (hPXR) against the NCATS DSHEA and TCM libraries: Luminescence readout (AID 1920059); note: potency is the fitted concentration of half-maximal effect
Nuclear receptor subfamily 1 group I member 2 (Homo sapiens), sequence (O75469 whole entry, looked up): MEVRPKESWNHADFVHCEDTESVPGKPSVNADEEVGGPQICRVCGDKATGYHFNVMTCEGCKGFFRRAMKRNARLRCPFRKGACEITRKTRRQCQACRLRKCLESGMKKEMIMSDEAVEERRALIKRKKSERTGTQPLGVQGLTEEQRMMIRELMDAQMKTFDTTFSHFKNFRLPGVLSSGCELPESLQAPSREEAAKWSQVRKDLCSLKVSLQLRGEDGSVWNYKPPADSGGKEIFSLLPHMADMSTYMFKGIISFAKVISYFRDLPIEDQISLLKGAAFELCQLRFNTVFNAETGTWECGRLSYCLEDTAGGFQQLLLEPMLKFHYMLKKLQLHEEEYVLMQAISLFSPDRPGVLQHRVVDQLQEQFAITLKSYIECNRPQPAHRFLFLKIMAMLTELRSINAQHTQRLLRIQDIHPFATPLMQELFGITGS
Summary of the method: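 hPXR-Luc HepG2 cells, 2000/well in 5% charcoal-stripped FBS medium, attached 5 h, then exposed 24 h at 37C to compounds. Viability by CellTiter-Fluor, then luciferase luminescence with ONE-Glo.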

[7] = target: Nuclear receptor subfamily 1 group I member 2 (Homo sapiens) (UniProt O75469); assay: Dual reporter qHTS for antagonist of Pregnane X Receptor (hPXR) against the NCATS DSHEA and TCM libraries: Luminescence Readout (AID 1920060);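 note: HepG2 cells carrying hPXR luciferase reporter stimulated with rifampicin at 2 µM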
Summary of the method: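 hPXR-Luc HepG2 cells exposed 24 h at 37 C to compounds with 2 uM rifampicin in antagonist mode; luciferase luminescence measured by ONE-Glo, with CellTiter-Fluor viability read beforehand.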

[8] = target: Cytochrome P450 2C9 (Homo sapiens) (UniProt P11712); assay: qHTS for inhibitors of CYP2C9 against the NCATS DSHEA and TCM libraries (AID 1919973); note: potency is the fitted concentration of half-maximal effect
Cytochrome P450 2C9 (Homo sapiens), sequence (P11712 whole entry, looked up): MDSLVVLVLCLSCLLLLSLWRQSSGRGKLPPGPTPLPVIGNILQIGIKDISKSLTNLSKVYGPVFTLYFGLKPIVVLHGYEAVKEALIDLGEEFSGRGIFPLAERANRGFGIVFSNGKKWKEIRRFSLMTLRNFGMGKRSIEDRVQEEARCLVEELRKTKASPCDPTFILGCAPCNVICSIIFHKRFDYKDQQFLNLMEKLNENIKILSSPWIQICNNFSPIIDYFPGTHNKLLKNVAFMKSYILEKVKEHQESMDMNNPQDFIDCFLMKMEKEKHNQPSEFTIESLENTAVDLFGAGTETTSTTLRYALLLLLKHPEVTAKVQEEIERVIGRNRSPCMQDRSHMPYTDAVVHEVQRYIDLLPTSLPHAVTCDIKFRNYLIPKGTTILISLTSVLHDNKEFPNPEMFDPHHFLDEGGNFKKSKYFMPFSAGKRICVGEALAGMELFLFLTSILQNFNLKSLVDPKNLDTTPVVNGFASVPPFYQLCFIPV
Summary of the method: as §1

[9] = target: Cytochrome P450 2C19 (Homo sapiens) (UniProt P33261); assay: qHTS for inhibitors of CYP2C19 against the NCATS DSHEA and TCM libraries (AID 1919974);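 note: luminescence from luciferin released by CYP2C19 oxidation of a pro-luciferin substrate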; note: potency is the fitted concentration of half-maximal effect
Cytochrome P450 2C19 (Homo sapiens), sequence (P33261 whole entry, looked up): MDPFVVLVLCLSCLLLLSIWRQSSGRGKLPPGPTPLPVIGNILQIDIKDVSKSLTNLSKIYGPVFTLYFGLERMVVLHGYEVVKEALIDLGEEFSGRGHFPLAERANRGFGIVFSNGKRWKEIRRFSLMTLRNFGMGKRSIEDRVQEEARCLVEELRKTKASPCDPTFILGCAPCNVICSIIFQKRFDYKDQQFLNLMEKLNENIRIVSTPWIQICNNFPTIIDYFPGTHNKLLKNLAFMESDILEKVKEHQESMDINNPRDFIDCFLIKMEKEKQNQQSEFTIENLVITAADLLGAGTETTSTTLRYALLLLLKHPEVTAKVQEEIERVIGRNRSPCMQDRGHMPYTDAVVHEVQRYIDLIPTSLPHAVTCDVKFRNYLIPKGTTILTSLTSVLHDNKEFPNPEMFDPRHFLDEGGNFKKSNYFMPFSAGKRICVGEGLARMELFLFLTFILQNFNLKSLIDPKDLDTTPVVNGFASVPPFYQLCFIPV
Summary of the method: as §1

[10] = target: Cytochrome P450 1A2 (Homo sapiens) (UniProt P05177); assay: qHTS for inhibitors of CYPIA2 against the NCATS DSHEA and TCM libraries (AID 1919976); note: series mostly up to about 37 µM
Cytochrome P450 1A2 (Homo sapiens), sequence (P05177 whole entry, looked up): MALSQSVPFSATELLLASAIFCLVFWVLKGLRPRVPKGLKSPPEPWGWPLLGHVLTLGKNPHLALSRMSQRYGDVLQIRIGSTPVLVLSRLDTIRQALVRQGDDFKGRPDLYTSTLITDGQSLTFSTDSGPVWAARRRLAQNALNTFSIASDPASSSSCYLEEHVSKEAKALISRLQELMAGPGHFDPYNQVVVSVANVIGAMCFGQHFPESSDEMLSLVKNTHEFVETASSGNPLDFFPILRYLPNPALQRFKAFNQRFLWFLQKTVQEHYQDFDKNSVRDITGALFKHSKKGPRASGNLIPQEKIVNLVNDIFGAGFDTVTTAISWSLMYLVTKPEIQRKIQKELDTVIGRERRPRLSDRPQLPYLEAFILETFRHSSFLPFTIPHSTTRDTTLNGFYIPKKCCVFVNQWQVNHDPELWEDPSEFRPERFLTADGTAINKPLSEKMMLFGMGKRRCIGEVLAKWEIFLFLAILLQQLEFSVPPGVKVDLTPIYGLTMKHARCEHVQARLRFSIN
Summary of the method: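 Luminescence read-out: pro-luciferin converted to D-luciferin by CYP1A2, detected with P450-Glo reagent after 30 min RT. Enzyme plus substrate got compounds for 15 min RT; NADPH regeneration solution (final 1x) started a 30-45 min reaction, light-protected.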

SMILES	outcome [1]	outcome [2]	outcome [3]	max response [4]	Potency [5]	Potency [6]	outcome [7]	Potency [8]	Potency [9]	outcome [10]
CC(C)(CO)[C@@H](O)C(=O)NCCC(=O)O	inactive	inactive	inactive	-1.56%	inactive	11.2 µM (active)	inactive			
O=c1cc(-c2ccc(O)c(O)c2)oc2cc(O)cc(O)c12		inactive	inactive	-0.391%	inactive		inactive	11.2 µM (active)	7.94 µM (active)	
OC[C@H]1O[C@@H](OCCc2ccc(O)cc2)[C@H](O)[C@@H](O)[C@H]1O	inactive	inactive	inactive	1.11%	inactive	inactive	inactive	inactive	inactive	inactive
Cc1cc2nc3c(=O)[nH]c(=O)nc-3n(CC(O)C(O)C(O)CO)c2cc1C (stereo unspecified)	inactive		inactive	1.01%	28.2 µM (active)	inactive	inactive	inactive		
